Reference: PubChem BioAssay (NCATS)
A number with no mark means an inactive call. For part of these data: Results with a measured potency or affinity are listed apart. Activity calls are given as the source filed them. How the calls were made is not given here.

Key:
[1] = Ebola virus entry assay, green fluorescence channel
[2] = Ebola virus entry assay, blue channel fluorescence
[3] = Ebola virus entry assay, ratio channel
[4] = Ebola virus entry assay, green channel fluorescence
[5] = Ebola virus entry assay, reporter ratio channel; Channel type: primary
[6] = Ebola virus entry assay, blue channel (ratio component)
Wherever efficacy is given: 0% is about no effect.

Compound	efficacy [1] [%]	outcome [2]	outcome [3]	outcome [4]	outcome [5]	outcome [6]	AC50 [3]	AC50 [5]
CC(=O)OCC(=O)Nc1cc(C#N)cc(NC(=O)COC(C)=O)c1Cl	24.6	inactive	inactive	inactive	inactive	inactive	–	–
CC1(C)OC[C@@H](COC(=O)CCc2ccc(OC[C@@H](O)CNCCNC(=O)N3CCOCC3)cc2)O1	-15.7	inactive	inactive	inactive	inactive	inactive	–	–
CC(C)[C@@H]1CC[C@@H](C)CC1=O	-22.8	inactive	inactive	inactive	inactive	inactive	–	–
CCCNC(C)(C)COC(=O)c1ccccc1	-21	inactive	inactive	inactive	inactive	inactive	–	–
O=C(CCNNC(=O)c1ccncc1)NCc1ccccc1	-17	inactive	inactive	inactive	inactive	inactive	–	–
O=c1[nH]cnc2c1ncn2[C@@H]1O[C@H](CO)[C@@H](O)[C@H]1O	-42.8	inactive	inactive	inactive	inactive	inactive	–	–
C#C[C@]1(OC(C)=O)CC[C@H]2[C@@H]3CCC4=C[C@@H](OC(C)=O)CC[C@@H]4[C@H]3CC[C@@]21C	-36.9	inactive	inactive	inactive	inactive	inactive	–	–
COc1ccc2c(c1)C(=O)N(CCc1ccc(S(=O)(=O)NC(=O)NC3CCCCC3)cc1)C(=O)C2(C)C	-16.1	inactive	inactive	inactive	inactive	inactive	–	–
COc1nc(C)nc(Cl)c1NC1=NCCN1	-23.1	inactive	inactive	inactive	inactive	inactive	–	–
Cl/C(=C\n1cncn1)c1ccc(Cl)cc1Cl	-16.7	inactive	inactive	inactive	inactive	inactive	–	–
COc1cccc2c1C(=O)c1c(O)c3c(c(O)c1C2=O)C[C@@](O)(C(=O)CO)C[C@@H]3O[C@H]1C[C@H](N)[C@H](O[C@@H]2CCCCO2)[C@H](C)O1	15.3	inactive	inactive	inactive	inactive	inactive	–	–
N[C@H](Cc1c[nH]c2ccccc12)C(=O)O	29.9	inactive	inactive	inactive	inactive	inactive	–	–
CC(C)C(=O)Nc1cccc(C2CN3CCSC3=N2)c1 (stereo unspecified)	-12.5	inactive	inactive	inactive	inactive	inactive	–	–
C[C@H](N)[C@H](O)c1cccc(O)c1	-10.3	inactive	inactive	inactive	inactive	inactive	–	–
O=C(O)c1ccc(OCCCOc2ccc(C(=O)O)cc2)cc1	11.3	inactive	inactive	inactive	inactive	inactive	–	–
CC(=O)N1C[C@H](O)C[C@H]1C(=O)O	24.5	inactive	inactive	inactive	inactive	inactive	–	–
CCC(=O)Nc1ccc(O)cc1	-18.3	inactive	inactive	inactive	inactive	inactive	–	–
Brc1c(NC2=NCCN2)ccc2nccnc12	-28.5	inactive	inactive	inactive	inactive	inactive	–	–
CCOc1ccccc1C(N)=O	-14.9	inactive	inactive	inactive	inactive	inactive	–	–

Compound	efficacy [1] [%]	outcome [2]	outcome [3]	outcome [4]	outcome [5]	outcome [6]	AC50 [3]	AC50 [5]
O=C(Nc1ccc(C(=O)O)c(O)c1)c1ccccc1	-10.4	inactive	inactive	inactive	inactive	inactive	–	–
NC(CSCC(=O)O)C(=O)O (stereo unspecified)	-16	inactive	inactive	inactive	inactive	inactive	–	–
C[C@@H](O)[C@H]1C(=O)N2C(C(=O)O)=C([C@H]3CCCO3)S[C@H]12	-19.1	inactive	inactive	inactive	inactive	inactive	–	–
O=C(OCC(O)CO)c1ccccc1Nc1ccnc2c(C(F)(F)F)cccc12 (stereo unspecified)	31.1	inactive	inactive	inactive	inactive	inactive	–	–
C[C@H]1C[C@H]2[C@@H]3CCC4=CC(=O)C=C[C@]4(C)[C@H]3C(=O)C[C@]2(C)[C@@]1(O)C(=O)CO	-24.9	inactive	inactive	inactive	inactive	inactive	–	–
CCOC(=O)[C@H](CCc1ccccc1)N[C@@H](C)C(=O)N(CC(=O)O)C1Cc2ccccc2C1	28.2	inactive	–	inactive	–	inactive	20 µM (active)	20 µM (active)
COc1ccc2[nH]c(S(=O)Cc3ncc(C)c(OC)c3C)nc2n1 (stereo unspecified)	29.9	inactive	inactive	inactive	inactive	inactive	–	–
COc1ccc2cc(C=O)ccc2c1	-11.5	inactive	inactive	inactive	inactive	inactive	–	–
Cc1ccc(/C=N/n2c(-c3ccccc3)csc2=S)cc1	32.3	inactive	inactive	inactive	inactive	inactive	–	–
CC(O)Cn1cnc2c1c(=O)n(C)c(=O)n2C (stereo unspecified)	6.04	inactive	inactive	inactive	inactive	inactive	–	–
FC(F)(F)C(Cl)Br (stereo unspecified)	31.6	inactive	inactive	inactive	inactive	inactive	–	–
Oc1ccc(O)cc1	16.5	inactive	inactive	inactive	inactive	inactive	–	–
C/C=C/c1ccc(OC)cc1	-25.2	inactive	inactive	inactive	inactive	inactive	–	–
Nc1c(NC/C=C\COc2cc(CN3CCCCC3)ccn2)c(=O)c1=O	-32.1	inactive	inactive	inactive	inactive	inactive	–	–
CCOC(=O)c1ccc(C#Cc2ccc3c(c2)C(C)(C)CCS3)nc1	24	inactive	inactive	inactive	inactive	inactive	–	–
CC(C)(C)NCC(O)COc1cccc2c1CCC(=O)N2 (stereo unspecified)	-22.9	inactive	inactive	inactive	inactive	inactive	–	–
CC(C)NC(=O)c1ccc(C=O)cc1	10.7	inactive	inactive	inactive	inactive	inactive	–	–
COc1cc(NS(=O)(=O)c2ccc(N)cc2)ncn1	14.9	inactive	inactive	inactive	inactive	inactive	–	–
CC(C)=CCC/C(C)=C/CC/C(C)=C/C(=O)OCC(=O)[C@@]1(O)CC[C@H]2[C@@H]3CCC4=CC(=O)C=C[C@]4(C)[C@H]3[C@@H](O)C[C@@]21C	14.4	inactive	inactive	inactive	inactive	inactive	–	–

Compound	efficacy [1] [%]	outcome [2]	outcome [3]	outcome [4]	outcome [5]	outcome [6]	AC50 [3]	AC50 [5]
CN1CCN(c2cc3c(nn2)Oc2ccccc2N3C)CC1	-18	inactive	inactive	inactive	inactive	inactive	–	–
CC(=O)Nc1ccc(S(=O)(=O)Nc2ccc([N+](=O)[O-])cc2)cc1	-17.6	inactive	inactive	inactive	inactive	inactive	–	–
O=C(O)c1ccccc1Nc1cc(Cl)ccc1C(=O)O	-12.4	inactive	inactive	inactive	inactive	inactive	–	–
O=C(OCC(COC(=O)c1cccnc1)(COC(=O)c1cccnc1)COC(=O)c1cccnc1)c1cccnc1	-29.2	inactive	inactive	inactive	inactive	inactive	–	–
NCCc1cnc[nH]1	13.4	inactive	inactive	inactive	inactive	inactive	–	–
CC1=CC(=O)c2ccccc2C1=O	12.6	inactive	inactive	inactive	inactive	inactive	–	–
Cc1cccc(C)c1NC(=O)CN1CCCC1	18.6	inactive	inactive	inactive	inactive	inactive	–	–
CCN(CC)CCNC(=O)c1cc(Br)c(N)cc1OC	15.9	inactive	inactive	inactive	inactive	inactive	–	–
NC(=O)C1(N2CCCCC2)CCN(CCCC(=O)c2ccc(F)cc2)CC1	25.9	inactive	inactive	inactive	inactive	inactive	–	–
CCCCNc1cc(C(=O)O)cc(S(N)(=O)=O)c1Oc1ccccc1	-14.8	inactive	inactive	inactive	inactive	inactive	–	–
CC(=O)Oc1ccc(C(=C2CCCCC2)c2ccc(OC(C)=O)cc2)cc1	-12.6	inactive	inactive	inactive	inactive	inactive	–	–
CO/N=C(\C(=O)O)c1csc(NC(=O)CCl)n1	7.58	inactive	inactive	inactive	inactive	inactive	–	–
Cc1[nH]c(C)c(Cl)c(=O)c1Cl	22.5	inactive	inactive	inactive	inactive	inactive	–	–
CCOC(=O)c1cc(=O)c2c(OCC(COc3cccc4oc(C(=O)OCC)cc(=O)c34)OC(=O)[C@@H](N)CCCCN)cccc2o1	-21.2	inactive	inactive	inactive	inactive	inactive	–	–
CCCCN(CCN(CCCC)C(=O)N1CCOCC1)C(=O)N1CCOCC1	15.6	inactive	inactive	inactive	inactive	inactive	–	–
Cc1cc(NC(=O)C2=C(O)c3ccccc3S(=O)(=O)N2C)no1	-7.71	inactive	inactive	inactive	inactive	inactive	–	–
CCN(CC)CC(=O)Nc1c(C)cccc1C	11	inactive	inactive	inactive	inactive	inactive	–	–
O=C(O)CCC(=O)Nc1ccc(S(=O)(=O)Nc2nccs2)cc1	-34.8	inactive	inactive	inactive	inactive	inactive	–	–
